# Test results taken from the supplement of paper PMC10849652.
# The full data set covers some 8,800 targets. This sample favours those with a hit. About 0.5% of all pairs of compound and target were hits. Values without a mark were called inactive.
# Key:
# Test in all cases: log2 fold change, soluble protein after heating vs DMSO (PISA); higher = thermal stabilisation; K562 lysate, 10 uM; active = over 0.2 and 3.5 SD of the protein, either way, in both replicates (recomputed)
# lapatinib = compound: CS(=O)(=O)CCNCc1ccc(-c2ccc3ncnc(Nc4ccc(OCc5cccc(F)c5)c(Cl)c4)c3c2)o1 [lapatinib]
# Method in brief: (§1)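 To prepare the extract, K562 pellets were dounce-homogenised in PBS pH 7.4 with 1 mM MgCl2, giving crude material at 1 mg/mL protein. This was treated with 10 μM compound for 30 min, then heated in aliquots for 3 min over 48°C-58°C before pooling and addition of NP-40 to 0.5% at 4°C. Centrifugation at 21,000xg for 90 min left soluble protein in the supernatant, which TMTpro 16plex LC-MS/MS quantified with equalised channel sums. Results are log-two fold changes in thermal stability compared with solvent controls, from duplicates.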
# pictilisib = compound: CS(=O)(=O)N1CCN(Cc2cc3nc(-c4cccc5[nH]ncc45)nc(N4CCOCC4)c3s2)CC1 [pictilisib]
# Method in brief: as §1
# crizotinib = compound: C[C@@H](Oc1cc(-c2cnn(C3CCNCC3)c2)cnc1N)c1c(Cl)ccc(F)c1Cl [crizotinib]
# Method in brief: as §1
# [1] = compound: C[C@H](C1=CC=C(C=C1)C(=O)NC2=C3C=CNC3=NC=C2)N
# Method in brief: as §1
# duvelisib = compound: C[C@H](Nc1ncnc2nc[nH]c12)c1cc2cccc(Cl)c2c(=O)n1-c1ccccc1 [duvelisib]
# Method in brief: as §1
# gandotinib = compound: Cc1cc(Nc2cc(CN3CCOCC3)c3nc(C)c(Cc4ccc(Cl)cc4F)n3n2)n[nH]1 [gandotinib]
# Method in brief: as §1
# tozasertib = compound: Cc1cc(Nc2cc(N3CCN(C)CC3)nc(Sc3ccc(NC(=O)C4CC4)cc3)n2)n[nH]1 [tozasertib]
# Method in brief: as §1
# doramapimod = compound: Cc1ccc(-n2nc(C(C)(C)C)cc2NC(=O)Nc2ccc(OCCN3CCOCC3)c3ccccc23)cc1 [doramapimod]
# Method in brief: as §1
# bafetinib = compound: Cc1ccc(NC(=O)c2ccc(CN3CC[C@H](N(C)C)C3)c(C(F)(F)F)c2)cc1Nc1nccc(-c2cncnc2)n1 [bafetinib]
# Method in brief: as §1
# [2] = compound: Cc1cccc(CC(=O)N2CCc3c2ccc(-c2cn(C)c4ncnc(N)c24)c3F)n1
# Method in brief: as §1
# UniProt Q9BXS6, sequence (Q9BXS6 whole entry, looked up): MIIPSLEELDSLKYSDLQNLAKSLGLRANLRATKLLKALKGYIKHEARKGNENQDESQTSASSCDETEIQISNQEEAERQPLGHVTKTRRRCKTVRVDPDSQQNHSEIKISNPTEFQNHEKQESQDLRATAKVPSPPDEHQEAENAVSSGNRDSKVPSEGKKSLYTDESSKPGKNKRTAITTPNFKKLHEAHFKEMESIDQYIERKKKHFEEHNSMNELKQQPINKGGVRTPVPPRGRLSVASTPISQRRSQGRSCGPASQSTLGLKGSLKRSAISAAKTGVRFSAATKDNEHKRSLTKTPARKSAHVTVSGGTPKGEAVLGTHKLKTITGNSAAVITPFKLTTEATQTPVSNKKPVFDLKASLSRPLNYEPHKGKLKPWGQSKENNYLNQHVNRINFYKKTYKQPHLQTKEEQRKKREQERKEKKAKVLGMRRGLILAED
# UniProt Q8TAT6, sequence (Q8TAT6 whole entry, looked up): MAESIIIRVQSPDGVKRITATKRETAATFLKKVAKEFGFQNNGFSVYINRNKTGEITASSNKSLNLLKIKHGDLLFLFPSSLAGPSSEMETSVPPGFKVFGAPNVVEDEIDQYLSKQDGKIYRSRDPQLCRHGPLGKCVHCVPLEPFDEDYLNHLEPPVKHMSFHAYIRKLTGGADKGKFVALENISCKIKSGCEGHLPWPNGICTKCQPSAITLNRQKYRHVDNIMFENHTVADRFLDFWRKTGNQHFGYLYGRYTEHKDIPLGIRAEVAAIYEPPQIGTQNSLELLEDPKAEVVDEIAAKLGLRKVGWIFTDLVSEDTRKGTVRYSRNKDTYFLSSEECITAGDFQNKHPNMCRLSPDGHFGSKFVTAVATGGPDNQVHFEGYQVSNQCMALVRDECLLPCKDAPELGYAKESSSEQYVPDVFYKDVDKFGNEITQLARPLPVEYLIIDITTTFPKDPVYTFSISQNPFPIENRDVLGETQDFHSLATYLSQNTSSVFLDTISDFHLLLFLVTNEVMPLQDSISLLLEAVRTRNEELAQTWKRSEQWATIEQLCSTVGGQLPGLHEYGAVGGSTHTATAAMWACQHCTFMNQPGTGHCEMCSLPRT
# UniProt P22059, sequence (P22059 whole entry, looked up): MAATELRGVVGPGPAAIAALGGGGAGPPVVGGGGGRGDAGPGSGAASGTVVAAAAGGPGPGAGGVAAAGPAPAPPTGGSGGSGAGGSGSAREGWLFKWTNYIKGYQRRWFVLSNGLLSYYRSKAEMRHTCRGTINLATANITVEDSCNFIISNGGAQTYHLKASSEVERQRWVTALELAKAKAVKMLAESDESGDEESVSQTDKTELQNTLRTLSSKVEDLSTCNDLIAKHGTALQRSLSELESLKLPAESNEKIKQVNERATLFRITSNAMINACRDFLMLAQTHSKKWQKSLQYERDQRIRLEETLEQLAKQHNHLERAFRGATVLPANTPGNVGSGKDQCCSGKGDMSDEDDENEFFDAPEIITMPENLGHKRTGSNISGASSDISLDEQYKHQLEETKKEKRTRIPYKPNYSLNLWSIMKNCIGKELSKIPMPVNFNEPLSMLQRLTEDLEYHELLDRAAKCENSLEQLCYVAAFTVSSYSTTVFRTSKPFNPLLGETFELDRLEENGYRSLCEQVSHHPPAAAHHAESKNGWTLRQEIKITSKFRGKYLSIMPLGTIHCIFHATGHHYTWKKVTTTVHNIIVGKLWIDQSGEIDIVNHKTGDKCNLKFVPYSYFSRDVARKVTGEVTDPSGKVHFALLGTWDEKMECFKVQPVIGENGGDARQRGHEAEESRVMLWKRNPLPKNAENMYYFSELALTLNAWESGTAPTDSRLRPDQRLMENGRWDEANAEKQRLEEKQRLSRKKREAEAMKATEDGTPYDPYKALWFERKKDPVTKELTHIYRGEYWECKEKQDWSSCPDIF
# UniProt P30419, sequence (P30419 whole entry, looked up): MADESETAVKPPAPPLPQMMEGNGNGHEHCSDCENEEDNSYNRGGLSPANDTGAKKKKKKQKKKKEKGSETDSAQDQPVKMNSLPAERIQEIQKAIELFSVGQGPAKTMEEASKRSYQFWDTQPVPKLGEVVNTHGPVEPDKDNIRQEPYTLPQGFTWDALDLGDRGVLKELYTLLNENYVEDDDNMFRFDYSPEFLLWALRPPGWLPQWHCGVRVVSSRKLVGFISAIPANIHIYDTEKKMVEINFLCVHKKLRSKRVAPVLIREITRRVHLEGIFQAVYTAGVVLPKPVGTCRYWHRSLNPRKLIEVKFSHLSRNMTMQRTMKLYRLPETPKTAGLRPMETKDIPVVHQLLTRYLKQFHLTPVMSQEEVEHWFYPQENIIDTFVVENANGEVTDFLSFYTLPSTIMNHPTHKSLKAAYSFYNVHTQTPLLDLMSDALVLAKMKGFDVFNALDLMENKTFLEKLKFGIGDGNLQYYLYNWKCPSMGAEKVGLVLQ
# UniProt Q96NT1, sequence (Q96NT1 whole entry, looked up): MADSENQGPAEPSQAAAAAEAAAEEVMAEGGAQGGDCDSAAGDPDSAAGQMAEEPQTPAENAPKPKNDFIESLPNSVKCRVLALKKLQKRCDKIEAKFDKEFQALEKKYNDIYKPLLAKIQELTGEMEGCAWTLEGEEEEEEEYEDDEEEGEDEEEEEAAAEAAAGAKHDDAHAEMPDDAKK
# UniProt Q9BZ23, sequence (Q9BZ23 whole entry, looked up): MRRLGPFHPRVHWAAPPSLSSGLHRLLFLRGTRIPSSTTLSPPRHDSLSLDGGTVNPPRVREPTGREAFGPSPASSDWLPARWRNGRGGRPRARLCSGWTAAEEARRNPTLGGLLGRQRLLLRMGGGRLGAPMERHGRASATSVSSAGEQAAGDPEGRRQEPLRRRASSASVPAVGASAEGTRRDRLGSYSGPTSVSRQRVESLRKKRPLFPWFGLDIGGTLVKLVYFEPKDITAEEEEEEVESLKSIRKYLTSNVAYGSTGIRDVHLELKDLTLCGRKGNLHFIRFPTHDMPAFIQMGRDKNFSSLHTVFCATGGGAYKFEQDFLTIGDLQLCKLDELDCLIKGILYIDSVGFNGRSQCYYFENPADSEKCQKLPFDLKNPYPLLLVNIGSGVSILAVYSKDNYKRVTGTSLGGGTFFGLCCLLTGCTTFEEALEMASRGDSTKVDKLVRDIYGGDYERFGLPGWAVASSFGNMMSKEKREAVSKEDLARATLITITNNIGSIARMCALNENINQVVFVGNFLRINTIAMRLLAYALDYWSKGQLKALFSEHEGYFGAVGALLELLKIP
# UniProt Q96IV0, sequence (Q96IV0 whole entry, looked up): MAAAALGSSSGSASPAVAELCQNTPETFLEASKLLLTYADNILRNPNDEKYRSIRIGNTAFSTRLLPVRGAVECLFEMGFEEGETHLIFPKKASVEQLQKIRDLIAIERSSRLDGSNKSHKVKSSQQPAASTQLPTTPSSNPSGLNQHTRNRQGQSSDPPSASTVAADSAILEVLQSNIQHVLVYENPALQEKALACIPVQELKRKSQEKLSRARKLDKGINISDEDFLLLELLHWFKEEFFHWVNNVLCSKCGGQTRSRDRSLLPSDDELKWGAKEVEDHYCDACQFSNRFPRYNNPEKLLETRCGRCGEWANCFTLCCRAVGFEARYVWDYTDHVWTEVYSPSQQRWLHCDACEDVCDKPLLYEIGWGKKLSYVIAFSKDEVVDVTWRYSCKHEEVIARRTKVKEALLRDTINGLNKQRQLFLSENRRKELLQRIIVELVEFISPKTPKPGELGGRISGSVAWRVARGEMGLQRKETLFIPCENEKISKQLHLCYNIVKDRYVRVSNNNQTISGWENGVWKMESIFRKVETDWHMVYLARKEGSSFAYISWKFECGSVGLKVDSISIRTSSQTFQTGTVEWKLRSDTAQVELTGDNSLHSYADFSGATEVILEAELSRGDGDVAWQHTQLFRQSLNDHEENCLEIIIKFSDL
# UniProt O94832, sequence (O94832 whole entry, looked up): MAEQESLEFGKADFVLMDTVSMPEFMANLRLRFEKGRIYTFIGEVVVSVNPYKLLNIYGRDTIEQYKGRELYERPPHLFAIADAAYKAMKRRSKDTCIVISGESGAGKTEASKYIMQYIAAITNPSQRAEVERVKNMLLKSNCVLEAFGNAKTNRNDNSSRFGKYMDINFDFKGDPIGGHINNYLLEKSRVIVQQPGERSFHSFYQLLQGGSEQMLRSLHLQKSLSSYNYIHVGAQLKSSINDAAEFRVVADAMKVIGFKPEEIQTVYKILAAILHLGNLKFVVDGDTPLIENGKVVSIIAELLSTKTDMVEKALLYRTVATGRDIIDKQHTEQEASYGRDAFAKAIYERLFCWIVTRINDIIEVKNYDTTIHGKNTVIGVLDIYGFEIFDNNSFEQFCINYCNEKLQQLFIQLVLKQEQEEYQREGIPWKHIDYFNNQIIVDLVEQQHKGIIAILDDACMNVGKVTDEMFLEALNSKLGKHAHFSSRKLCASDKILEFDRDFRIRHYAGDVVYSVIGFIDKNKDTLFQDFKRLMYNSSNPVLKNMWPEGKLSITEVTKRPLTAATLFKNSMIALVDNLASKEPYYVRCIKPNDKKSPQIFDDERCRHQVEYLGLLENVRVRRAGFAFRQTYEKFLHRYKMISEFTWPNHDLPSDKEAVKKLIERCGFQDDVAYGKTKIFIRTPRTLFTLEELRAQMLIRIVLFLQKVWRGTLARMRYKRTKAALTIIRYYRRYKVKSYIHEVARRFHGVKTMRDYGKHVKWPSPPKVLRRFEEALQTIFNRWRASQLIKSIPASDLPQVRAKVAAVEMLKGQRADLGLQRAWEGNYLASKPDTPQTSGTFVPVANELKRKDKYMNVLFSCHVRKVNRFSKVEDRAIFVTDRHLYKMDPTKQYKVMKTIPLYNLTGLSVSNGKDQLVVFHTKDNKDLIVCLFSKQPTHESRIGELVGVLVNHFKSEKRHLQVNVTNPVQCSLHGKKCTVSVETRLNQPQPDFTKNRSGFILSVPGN
# UniProt Q9BRA0, sequence (Q9BRA0 whole entry, looked up): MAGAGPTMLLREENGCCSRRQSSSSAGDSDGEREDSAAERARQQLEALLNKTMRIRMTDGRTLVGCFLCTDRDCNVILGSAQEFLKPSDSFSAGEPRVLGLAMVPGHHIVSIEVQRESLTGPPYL
Target,log2 fold change (lapatinib),log2 fold change (pictilisib),log2 fold change (crizotinib),log2 fold change [1],log2 fold change (duvelisib),log2 fold change (gandotinib),log2 fold change (tozasertib),log2 fold change (doramapimod),log2 fold change (bafetinib),log2 fold change [2]
NMT1 (UniProt P30419),0.02,0.005,-0.006,0.016,-0.023,-0.021,0.012,-0.015,0.09,-0.034
MYO1D (UniProt O94832),0.014,-0.051,-0.035,0.016,-0.028,-0.072,0.01,0.011,-0.041,-0.005
OLA1 (UniProt Q9NTK5),-0.009,0.013,-0.005,-0.088,0.007,-0.035,0.025,0.018,0.024,0.052
NSL1 (UniProt Q96IY1),-0.003,-0.032,0.051,0.001,-0.033,0.094,-0.01,-0.047,0.034,0.006
PANK2 (UniProt Q9BZ23),0.079,0.143,-0.073,-0.023,-0.126,0.077,0.008,-0.008,-0.029,0.095
MT-CYB (UniProt P00156),-0.054,-0.025,-0.126,-0.856 (active),0.094,0.568 (active),-0.074,-0.05,0.05,0.385
NBEAL2 (UniProt Q6ZNJ1),-0.065,-0.016,-0.069,-0.006,0.04,-0.157,0.02,0.008,-0.056,0.072
MYD88 isoform 6 (UniProt Q99836),0.014,-0.006,-0.007,-0.032,0.03,-0.009,0.068,0.019,-0.018,0
NAA38 isoform 2 (UniProt Q9BRA0),-0.028,-0.018,0.001,-0.382 (active),-0.016,0.202,0.062,-0.088,-0.041,0.244 (active)
MTHFD1 (UniProt V9GZ32),-0.067,–,–,–,–,–,–,–,–,–
OTUD7B (UniProt Q6GQQ9),0.033,0.025,-0.099,0.006,-0.041,0.032,-0.01,-0.012,-0.003,0.003
NFATC2IP (UniProt Q8NCF5),0.002,-0.091,0.027,0.059,-0.067,0.039,-0.035,0.001,-0.169,-0.018
NFATC1 (UniProt O95644),-0.003,-0.088,-0.111,-0.136,0.007,0.132,-0.002,0.017,-0.043,0.179
NUSAP1 (UniProt Q9BXS6),-0.004,-0.018,0.045,-0.334 (active),-0.022,0.141,-0.001,-0.011,0.008,0.217 (active)
NIPBL (UniProt Q6KC79),-0.03,-0.081,-0.034,0.039,0,-0.094,-0.005,0.033,0.001,0.016
OSBP (UniProt P22059),-0.101,-0.046,0.007,0,0.037,-0.072,-0.015,-0.028,-0.093,0.03

Target,log2 fold change (lapatinib),log2 fold change (pictilisib),log2 fold change (crizotinib),log2 fold change [1],log2 fold change (duvelisib),log2 fold change (gandotinib),log2 fold change (tozasertib),log2 fold change (doramapimod),log2 fold change (bafetinib),log2 fold change [2]
NTMT1 (UniProt S4R338),0.082,–,–,–,–,–,–,–,–,–
NDUFS1 isoform 2 (UniProt P28331),0.023,-0.014,0.034,0.009,-0.01,-0.006,0.03,0.024,-0.013,-0.006
NPLOC4 isoform 2 (UniProt Q8TAT6),0.022,0.003,-0.023,-0.087,0.01,0.046,-0.003,0.056,-0.019,0.007
MSH2 (UniProt P43246),-0.005,-0.003,-0.04,0.028,-0.001,-0.068,0.002,0.013,-0.026,0.002
NEBL (UniProt O76041),0.054,-0.046,0.09,0.106,0.023,-0.204,0.01,-0.006,-0.037,-0.076
MYOM1 (UniProt P52179),0.099,0.009,0.054,-0.082,-0.02,0.065,-0.137,-0.436,-0.252,0.05
MYCBP2 (UniProt O75592),-0.042,-0.026,-0.07,-0.028,0.023,0.054,0.023,0.016,-0.004,0.114
NARF (UniProt Q9UHQ1),-0.027,0.01,0.032,0.001,0.029,0.008,0.02,0.012,-0.008,-0.04
NCAPH2 (UniProt Q6IBW4),-0.075,-0.023,-0.04,-0.01,-0.03,-0.052,0.058,-0.051,-0.036,0.185
NEK9 (UniProt Q8TD19),-0.013,0.039,0.057,-0.092,0.006,0.108,0.025,-0.033,0.014,0.019
PAN2 isoform 2 (UniProt Q504Q3),-0.044,0.045,-0.085,0.003,0.041,-0.053,0.27 (active),0.09,-0.108,0.084
NGLY1 (UniProt Q96IV0),-0.017,-0.002,-0.058,0.038,-0.001,-0.053,-0.025,-0.013,-0.048,0.04
NAP1L5 (UniProt Q96NT1),0.079,0.017,0.094,0.616 (active),0.099,-0.299,-0.016,-0.171,0.076,-0.174
NNMT (UniProt P40261),-0.017,0.037,-0.065,-0.072,0.066,0.015,0,0.013,-0.066,-0.001
NMRAL1 (UniProt Q9HBL8),-0.003,0.105,-0.017,0.695 (active),0.08,-0.01,-0.051,0.036,0.005,0.011
